Data as given in PubChem BioAssay (Tox21).
Inconclusive results are not listed. A call without a number means that no potency is given here. The source made the active and inactive calls. Calls come from the whole dose curve.

Assay: cAMP Responsive Elements (CRE) small molecule agonists, cell-based qHTS assay (AID 1963590)
Details: CRE-bla HEK293T, beta-lactamase FRET ratio, 3 h; series mostly up to 92.4 µM
Excerpt: U.S. Tox21 Program National Center for Advancing Translational Sciences [NCATS] Division of Preclinical Innovation [DPI] U.S. Environmental Protection Agency [EPA] National Institutes of Environmental Health Sciences [NIEHS] National Toxicology Program [NTP] U.S. Food and Drug Administration [FDA] Tox21 Assay Overview: CREB (cyclic-AMP Responsive Element Binding Protein) is a cellular transcription factor. It binds to certain DNA sequences called cAMP Responsive Elements (CRE) and regulates the transcription of the genes. […] This cell line can be used to find agonists/antagonists of the cyclic AMP signaling pathway. The activation of the report gene under culture conditions can be detected by fluorescence intensity. This cell line has been used to screen the Tox21 10K compound library to identify agonists that induce oxidative stress.
Tox21 Assay Protocol Summary: CRE-bla Hek 293T cells were suspended in assay medium (DMEM containing 10% dialyzed FBS, 0.1 mM NEAA, 1 mM sodium pyruvate and 25 mM HEPES) and dispensed at 2,000 cells/5 uL /well into 1536-well black wall/clear bottom plates using a Multidrop Combi (ThermoFisher Scientific, Waltham, MA) dispenser. After the assay plates were incubated at 37 C/5% CO2 for 18 hrs, 23 nL of compounds dissolved in DMSO, positive controls or DMSO only was transferred to the assay plate by a pintool workstation (Kalypsys, San Diego, CA). After the plates were incubated at 37 C/5% CO2 for 3 hrs, 1 uL of LiveBLAzer B/G FRET substrate (Invitrogen, Carlsbad, CA) was added to each well using Bioraptr Flying Reagent Dispenser (FRD, Aurora Discovery, San Diego, CA). The plates were incubated at room temperature for 2 h.

Compound | Potency
CCN(CC)CC | inactive
CCCCCC(C)O (stereo not given) | inactive
O=C(O)c1cn(C2CC2)c2cc(N3CCNCC3)c(F)cc2c1=O | inactive
CCC(C)c1cc(C(C)(C)C)c(O)c(C(C)(C)C)c1 (stereo not given) | inactive
CNC1CCCN(c2c(F)cc3c(=O)c(C(=O)O)cn(C4CC4)c3c2OC)C1 (stereo not given) | inactive
CSCC[C@H](NC(=O)[C@H](Cc1c[nH]c2ccccc12)NC(=O)CCNC(=O)OC(C)(C)C)C(=O)N[C@@H](CC(=O)O)C(=O)N[C@@H](Cc1ccccc1)C(N)=O | inactive
Cc1c(O)cccc1O | inactive
NC(=O)c1ccccc1C(N)=O | inactive
CC(=O)OC(C)OC(C)=O | inactive
CN(C)C(=O)Oc1cccc([N+](C)(C)C)c1 | inactive
CO[C@]12C[C@@H](COC(=O)c3cncc(Br)c3)CN(C)[C@@H]1Cc1cn(C)c3cccc2c13 | inactive
Cc1c(C)c2c(c(C)c1OC(=O)c1cccnc1)CC[C@@](C)(CCC[C@H](C)CCC[C@H](C)CCCC(C)C)O2 | inactive
CC(C)c1ccc2cc(C(C)C)ccc2c1 | inactive
CCOc1ccccc1OCC1CNCCO1 (stereo not given) | inactive
CCCC(=O)OCCc1ccccc1 | inactive
Cc1cc(Cl)c(C)cc1Cl | inactive
Nc1ccc2cc(S(=O)(=O)O)cc(O)c2c1N=Nc1ccccc1C(F)(F)F | inactive
CC(=O)OC1C2(C)CCC(C2)C1(C)C (stereo not given) | inactive
N[C@@H]1CONC1=O | inactive
CN1CCN(C2=Nc3cc(Cl)ccc3Nc3ccccc32)CC1 | inactive

Compound | Potency
CCC[Si](OC)(OC)OC | inactive
CCN(CC)CC(=O)Nc1c(C)cccc1C | inactive
O=C(O)CCCl | inactive
O=C(O)/C=C(\CC(=O)O)C(=O)O | inactive
CCCC(CC)CCCCCCCN (stereo not given) | inactive
O=C=NCC1CCCC(CN=C=O)C1 (stereo not given) | inactive
COC(C)CCO (stereo not given) | inactive
CO[Si](C)(OC)OC | inactive
O=C(O)c1ccccc1-c1ccc(C(F)(F)F)cc1 | inactive
N=C(N)S(=O)O | inactive
C[C@@H](c1ncncc1F)C(O)(Cn1cncn1)c1ccc(F)cc1F (stereo not given in full) | inactive
COc1ccc(CCO)cc1 | inactive
CC(=O)O[Si](C)(OC(C)=O)OC(C)=O | inactive
Cc1coc2ccccc2c1=O | inactive
CCC(C(=O)NC(=O)NC(C)=O)c1ccccc1 (stereo not given) | inactive
NNC(=O)CCCCC(=O)NN | inactive
NC(CSCC(=O)O)C(=O)O (stereo not given) | inactive
CCCCCCCC/C=C\CCCCCCCC(=O)OC(CO)CO | inactive
CC(=O)/C(C)=C/C1C(C)=CCCC1(C)C (stereo not given) | inactive
CCCCCCCCOC(=O)c1cc(O)c(O)c(O)c1 | inactive
